VDR inh: Inhibitors of the vitamin D receptor (VDR): qHTS; VDR-SRC2-3 peptide fluorescence polarization, 2 h; Potency, µM, inactives show max response, negative = inhibition, usual class: inhibitors; 400,000 compounds, 0.93% hits; AID 504847, 2011; note: % is set by controls: 0 for no effect and ±100 for the full control effect
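VDR–SRC2-3 interaction, FP format. Cmpds 23 nl via pintool, brief spin, 2 h ambient incubation.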
Pin1 inh: qHTS Assay to Find Inhibitors of Pin1. Peptidyl-prolyl cis-trans isomerase NIMA-interacting 1 (Homo sapiens), Q13526. Pin1 FP peptide displacement, HiFluor488, 10 min. Potency, µM (highest dose often 115 µM), for the others: at the top dose activity, negative = inhibition, usual class: inhibitors. 390,000 compounds, 0.009% hits. AID 504891, 2011; active = well fitted inhibition curve with a large enough effect in the polarisation, with a control signal flat, not every such curve was filed as active; inconclusive = small, poorly fitted or top-dose-only effect, or effect the other way, or a change in a side signal; inactive = no such curve, though single readings can be large or run the other way; the % refers to the polarisation; note: % is set by controls: 0 for no effect and ±100 for the full control effect
Target sequence (Q13526 whole entry, looked up): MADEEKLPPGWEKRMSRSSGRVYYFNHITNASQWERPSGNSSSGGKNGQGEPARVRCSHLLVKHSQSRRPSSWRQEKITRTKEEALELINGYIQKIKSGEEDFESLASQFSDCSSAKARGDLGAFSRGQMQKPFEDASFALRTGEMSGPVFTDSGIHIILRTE
Tb PGK inh: qHTS Assay to Find Inhibitors of Phosphoglycerate Kinase. Phosphoglycerate kinase, glycosomal (Trypanosoma brucei brucei), P07378. PGK/GAPDH coupled, Kinase-Glo luminescence, 60 min. Potency, µM (top dose mostly 57.5 µM), for inactives: at the top dose activity change, negative = inhibition, actives largely listed as inhibitors. 380,000 compounds, 0.043% hits. AID 602233, 2012; note: % is set by controls: 0 for no effect and ±100 for the full control effect; nearly all actives have a fitted effect of over 60% in size
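Luminescent ATP detection (Kinase-Glo Plus) follows a 60-minute room-temperature incubation, with wells lacking PGK as controls. Buffer: 100 mM TEA (pH 7.6), 5 mM MgCl2, 0.01% Tween-20. Coupling enzyme GAPDH (100 nM final) supplies unstable 1,3-BPG in-well.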
GLS inhibitor: qHTS for Inhibitors of Glutaminase (GLS) | Glutaminase kidney isoform, mitochondrial (Homo sapiens), O94925 | GLS enzymatic activity, qHTS titration | Potency, µM (top dose mostly 45.5 µM), for the others: at the top dose activity change, negative = inhibition, hits mostly inhibitors | 410,000 compounds, 0.21% hits | AID 624170, 2012; note: % is set by controls: 0 for no effect and ±100 for the full control effect
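Compounds were pin-transferred onto hKGA, after which L-glutamine (1 mM solution) and a detection mix of glutamate oxidase, HRP and Amplex Red were added. Initial and 30 min RT fluorescence reads were collected.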
Tb PFK inh-1: qHTS Assay to Find Inhibitors of T. brucei phosphofructokinase. Potency, µM (series often up to 57.5 µM), inactives show top-dose activity, negative = inhibition, hits mostly inhibitors. T. brucei PFK, ADP-Glo luminescence. 330,000 compounds, 0.17% hits. AID 485367, 2010;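 note: 0% = uninhibited 1x PFK enzyme wells and -100% = no-enzyme wells; nearly all actives have a fitted effect of over 60% in size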
Target sequence (O15648 whole entry, looked up): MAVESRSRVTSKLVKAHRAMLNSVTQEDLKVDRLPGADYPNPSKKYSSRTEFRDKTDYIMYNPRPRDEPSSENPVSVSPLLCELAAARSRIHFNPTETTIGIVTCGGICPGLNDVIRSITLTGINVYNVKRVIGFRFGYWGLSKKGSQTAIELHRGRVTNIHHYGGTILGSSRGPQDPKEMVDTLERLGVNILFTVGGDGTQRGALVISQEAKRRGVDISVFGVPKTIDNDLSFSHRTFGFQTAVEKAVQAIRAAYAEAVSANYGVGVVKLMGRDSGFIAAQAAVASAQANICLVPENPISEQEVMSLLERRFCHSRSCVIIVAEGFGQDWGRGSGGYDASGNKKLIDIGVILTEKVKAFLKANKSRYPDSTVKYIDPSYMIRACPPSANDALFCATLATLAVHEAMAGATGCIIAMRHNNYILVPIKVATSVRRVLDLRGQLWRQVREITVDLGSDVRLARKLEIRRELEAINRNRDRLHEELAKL
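In TEA buffer at pH 8.0 with 5 mM MgCl2, enzyme (1.25 nM) converted F6P (0.5 mM) and ATP (0.1 mM) for 45 min at room temperature. ADP product was read by luciferase luminescence.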
TbPFK ATP: Tb PFK orthogonal confirmatory assay using ATP depletion (Kinase-Glo Plus) as an alternative measure of Tb PFK activity: Hit Validation; shares compounds with Tb PFK inh-1; Tb PFK enzyme, ATP depletion, Kinase-Glo Plus luminescence; Potency, µM (titrated, usually from 57.5 µM), for the others: at the highest dose inhibition; 1,100 compounds, 47% hits; AID 504636, 2011; calls by dose curve; note: nearly all actives have a fitted effect of over 60% in size
Tb PFK inh-2: Inhibitors of T. brucei phosphofructokinase: Hit Validation; 1,100 compounds, 41% hits; purified T. brucei PFK, ADP-Glo luminescence, 45 min; Potency, µM (highest dose often 57.5 µM), for the others: top-dose activity change, negative = inhibition, hits mostly inhibitors; shares compounds with Tb PFK inh-1; AID 504637, 2011;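 note: plate controls were full PFK enzyme control for no effect and no enzyme control for full effect; nearly all actives have a fitted effect of over 60% in size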
Starred values were filed as active, the others as inactive; i = inactive; ? = inconclusive; . = not tested or not shown; [ ] = remark or other dose. Shown are actives, neighbours in structure and some others; about 1.1% of the full set was active somewhere. Unless noted, calls come from the whole dose curve; as a rule, active = well fitted curve in the direction sought with a large enough effect; inconclusive = small, poorly fitted or top-dose-only effect, or another doubt; inactive = no such curve, though single readings can be large; an effect the other way counts as inactive or inconclusive. Potency is the fitted concentration of half-maximal effect.

SMILES | VDR inh | Pin1 inh | Tb PGK inh | GLS inhibitor | Tb PFK inh-1 | TbPFK ATP | Tb PFK inh-2
Cc1ccc(-c2cc(C(=O)Nc3nccs3)c3ccccc3n2)o1 | 7.3% | 1.2% | -9.0% | 6.7% | 30.1µM* | 21.3µM* | ?
Fc1cc2ncn(Cc3ccccc3)c2cc1F | -0.5% | -10.2% | -3.0% | 0.0% | ? | ? | ?
CN1CN(c2cccc([N+](=O)[O-])c2)CN=C1N[N+](=O)[O-] | 3.3% | 4.7% | 3.2% | 1.5% | 26.9µM* | ? | ?
CC(=O)c1ccc(S(=O)(=O)N2CCN(CC(=O)Nc3ccc(Cl)c([N+](=O)[O-])c3)CC2)cc1 | -1.4% | 0.3% | -1.9% | -1.3% | 13.5µM* | ? | ?
O=c1cc(-c2ccc(O)c(O)c2)oc2cc(O[C@@H]3O[C@H](CO)[C@@H](O)[C@H](O)[C@H]3O)cc(O)c12 | -2.7% | ? | -4.5% | -9.9% | ? | ? | ?
O=C(Nc1ccc2ccccc2c1)c1ccccc1O | -4.9% | -5.0% | -12.6% | 7.7% | ? | -33.1% | ?
Cc1ccc(-c2csc(Nc3ccc(S(N)(=O)=O)cc3)n2)o1 | -15.2% | 13.4% | -18.1% | ? | 10.7µM* | ? | ?
CC1(C)CC(=O)C(C(C2=C(O)CC(C)(C)CC2=O)c2cccs2)C(=O)C1 (stereo not given) | 50.1µM* | 1.4% | -4.6% | 31.7% | ? | 28.5% | ?
CN1CCN(C(=S)c2ccc(Br)cc2)CC1 | ? | 0.2% | 13.3% | 4.9% | ? | 12µM* | 13.5µM*
Cc1cc(C)c2c(=O)n(CC(=O)N3CCC(N4CCCCC4)CC3)sc2n1 | 20µM* | -0.5% | -7.1% | 0.7% | 2.39µM* | ? | 3.01µM*
COc1cccc(N2CCN(Cc3cccc(Cl)c3)CC2)c1 | 16.9% | 14.1% | -7.1% | 17.5% | -5.5% | . | .
CCNc1nc(NCC)n2c(SCC(=O)Nc3ccc(C)c(C)c3)nnc2n1 | 10.4% | 2.8% | -8.7% | -2.2% | 13.5µM* | ? | ?
CCOC(=O)C1(c2ccccc2)Oc2ccccc2C(c2ccc(OC)cc2)=C1C(=O)OC (stereo not given) | -13.6% | 6.1% | 2.1% | -2.4% | 0.6% | . | .
O=S(=O)(c1cccc2ccccc12)N1Cc2ccccc2-n2nncc2C1 | . | . | 1.1% | -1.3% | . | . | .
CCc1cc(CNC(=O)c2ccc(OC3CCN(CCc4ccccc4)CC3)cc2)on1 | -8.8% | -3.3% | -5.0% | 1.8% | 15.1µM* | 16.9µM* | 21.3µM*
CN1CCCCC1c1cccnc1 (stereo not given) | 1.1% | . | . | . | . | . | .
CCSc1nnc(NC(=O)COc2ccc3ccccc3c2)s1 | 2.3% | 10.8% | 10.0% | -9.3% | ? | -32.9% | ?
c1cc2cc(c1)C[n+]1ccc(c3ccccc31)NCc1ccc(cc1)CNc1cc[n+](c3ccccc13)C2 | -6.3% | . | . | . | . | . | .
CCCCn1c(O)c(C(C)=NCCc2ccccc2)c(=O)[nH]c1=O | -10.8% | -8.3% | -2.0% | -3.7% | -0.4% | . | .
CCC(=O)O[C@@](Cc1ccccc1)(c1ccccc1)[C@H](C)CN(C)C | . | . | . | 0.2%[99.4 µM] | . | . | .
O=C1CC(N2CCN(c3ccc(Cl)c(Cl)c3)CC2)C(=O)N1 (stereo not given) | -14.3% | -0.7% | -6.9% | 3.9% | 6.01µM* | ? | ?
Cc1c(Br)c(O)c(Br)c2sc(=O)oc12 | ? | -16.2% | 2.7% | 14.6% | ? | 14.0% | -28.2%
O=C(O)c1cc2ccccc2oc1=O | 4.4% | 1.8% | 3.0% | 4.5% | -3.3% | . | .
O=c1c(OC2OC(CO)C(O)C(O)C2O)c(-c2ccc(O)c(O)c2)oc2cc(O)cc(O)c12 (stereo not given) | 8.5% | -0.1% | ? | 67.3% | 12µM* | 8.49µM* | 4.26µM*
COC(=O)C1=C(c2ccc(OC)c(OC)c2)C[C@@H]2CC[C@H]1N2C(=O)NCc1ccco1 | -21.2% | ? | i | -12.2% | -2.3% | . | .
SMILES | VDR inh | Pin1 inh | Tb PGK inh | GLS inhibitor | Tb PFK inh-1 | TbPFK ATP | Tb PFK inh-2
Cc1ccc(-c2ccc(/C=N/N=C3/NC(=O)C(CC(=O)O)S3)o2)c([N+](=O)[O-])c1 (stereo not given) | ? | -17.8% | i | 8.9% | ? | -34.0% | ?
O=C1CC(c2ccc(O)cc2)Oc2cc(O)cc(O)c21 (stereo not given) | 1.4% | -1.5% | i | 23.6% | ? | . | .
CC(C)OC(=O)C(O)(c1ccc(Cl)cc1)c1ccc(Cl)cc1 | -1.6% | . | . | . | . | . | .
c1ccc2sc(C3(N4CCCC4)CCCCC3)cc2c1 | -23.8% | . | . | . | . | . | .
CCc1cc(OC)c(CC(C)N)cc1OC (stereo not given) | . | . | . | 8.0%[99.4 µM] | . | . | .
COc1ccc(Cl)cc1C(=O)NNC(=O)COC(=O)CCN=C1NS(=O)(=O)c2ccccc21 | -18.9% | 5.8% | -1.8% | 6.5% | ? | -27.9% | ?
Cc1ccc(S(=O)(=O)N2CCOCC2)cc1C(=O)OCC(=O)Nc1ccc2[nH]c(=O)[nH]c2c1 | 3.0% | ? | i | 8.4% | ? | ? | ?
CCC1(c2ccccc2)C(=O)NC(=O)N(C(=O)c2ccccc2)C1=O (stereo not given) | 0.3% | . | . | 23.0% | . | . | .
O=C(NCCN1CCOCC1)c1ccc(Cl)nc1 | 13.0% | 7.6% | i | -3.4% | -4.6% | . | .
Brc1cccc(OCCn2ccnc2)c1 | -11.6% | -8.7% | -1.2% | -2.4% | 21.3µM* | 12µM* | 13.5µM*
NC(=S)c1cn(C2OC(CO)C(O)C2O)c2ncnc(N)c12 (stereo not given) | ? | -2.9% | . | -15.2% | ? | ? | -13.5%
COC(=O)C12CC3=CC(CC3=O)Cc3ccccc3[C@@H]1CNC2=O (stereo not given in full) | -26.6% | . | . | . | . | . | .
CN1CCN(C(=S)c2ccc(N(C)C)cc2)CC1 | ? | 1.3% | -1.8% | 33.2% | ? | 12µM* | 26.9µM*
CN(C)[C@@H]1C(=O)C(C(N)=O)=C(O)[C@@]2(O)C(=O)C3=C(O)c4c(O)cccc4[C@@](C)(O)C3C[C@@H]12 (stereo not given in full) | . | 7.6% | -3.5% | -33.7% | -3.0% | . | .
CCN1CCN(C(=S)c2ccc(O)cc2)CC1 | 79.4µM* | 0.7% | -2.4% | 15.8% | 13.5µM* | 6.75µM* | 23.9µM*
CCCCCCC(=O)O[C@H]1CC[C@H]2[C@@H]3CCC4CC(=O)C=C(C)[C@]4(C)[C@H]3CC[C@]12C (stereo not given in full) | -17.9% | . | . | 0.2% | . | . | .
CCCCNc1ccc(C(=O)OCCN(CC)CC)cc1 | . | . | . | 30.1% | . | . | .
COc1ccc(C(=O)O)cc1OC | 3.7% | -3.9% | -7.1% | 1.6% | . | . | .
